From PubChem
CRFBP-R2 agonist = agonists of human CRF-binding protein/CRF-R2 receptor complex. HEK293 CRF-R2/CRF-BP, calcium dye fluorescence (FLIPR); percent of saturating CRF peptide response. activation, % at 13.2 µM. 350,000 compounds, 0.46% hits. AID 588473;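 active = activation of at least 50%, plus an integration ratio under a set limit after plate pattern correction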;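 also: plate controls were neutral control wells without compound for no effect and CRF at EC100 for full effect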
ANO1 block = blocks the mouse calcium-activated chloride channel TMEM16A; HEK293 TMEM16A/YFP iodide influx fluorescence, ionomycin; normalized B-score (activity score, 25-100; higher = stronger inhibition) at 10 µM; 310,000 compounds, 1.2% hits;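 active = ratio plate-corrected score three or more library SD toward inhibition, starting fluorescence score within five deviations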;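 also: score derived from kinetic fluorescence span divided by baseline fluorescence per well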
Target sequence (Q8BHY3 whole entry, looked up): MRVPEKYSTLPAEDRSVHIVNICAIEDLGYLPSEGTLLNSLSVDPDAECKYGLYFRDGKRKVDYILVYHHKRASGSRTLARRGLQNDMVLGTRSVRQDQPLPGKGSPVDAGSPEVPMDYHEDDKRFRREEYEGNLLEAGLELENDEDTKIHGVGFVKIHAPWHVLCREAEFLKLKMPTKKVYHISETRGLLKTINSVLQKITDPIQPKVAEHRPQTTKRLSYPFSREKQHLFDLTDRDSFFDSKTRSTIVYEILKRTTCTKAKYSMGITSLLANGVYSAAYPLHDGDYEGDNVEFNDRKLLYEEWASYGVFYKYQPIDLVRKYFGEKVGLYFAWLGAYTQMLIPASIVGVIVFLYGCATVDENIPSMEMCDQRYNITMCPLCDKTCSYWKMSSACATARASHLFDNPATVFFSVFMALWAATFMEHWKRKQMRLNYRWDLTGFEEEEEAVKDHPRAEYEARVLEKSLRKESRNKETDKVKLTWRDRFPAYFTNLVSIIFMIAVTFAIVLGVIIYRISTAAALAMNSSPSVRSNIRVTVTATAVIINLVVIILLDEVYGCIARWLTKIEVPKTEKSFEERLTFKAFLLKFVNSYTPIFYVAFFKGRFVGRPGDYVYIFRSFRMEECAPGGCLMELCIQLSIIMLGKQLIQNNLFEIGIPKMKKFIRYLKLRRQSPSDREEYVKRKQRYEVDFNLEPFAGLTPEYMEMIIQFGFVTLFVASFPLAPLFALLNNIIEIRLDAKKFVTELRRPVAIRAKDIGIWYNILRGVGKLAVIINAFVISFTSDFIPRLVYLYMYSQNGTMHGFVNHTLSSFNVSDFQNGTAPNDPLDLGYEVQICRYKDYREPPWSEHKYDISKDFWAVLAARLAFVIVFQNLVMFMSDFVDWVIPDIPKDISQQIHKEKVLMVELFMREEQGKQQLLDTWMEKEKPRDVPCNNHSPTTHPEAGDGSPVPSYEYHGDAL
NR3A LBD binder = NR3A (human) ligand-binding domain modulation | NR3A LBD differential scanning fluorimetry, Tm shift; 0% = protein alone, 100% = glycine-bound protein | Tm shift relative to glycine control, % at 25 µM | 340,000 compounds, 2.5% hits | AID 1259313;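 active = melting temperature shift of at least 10% of the positive control shift, at one fixed dose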
CRFBP-R2 block = blocks CRF-induced signaling of the CRF-BP/CRF-R2 complex; HEK293 CRF-R2/CRF-BP, CRF-induced calcium fluorescence; 350,000 compounds, 0.59% hits; AID 588475; inhibition, % at 11.8 µM;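 active = inhibition of the ligand-induced calcium signal above about 50% at the single tested concentration, limit read from the data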
TMEM16A act = activates or potentiates the mouse TMEM16A chloride channel. HEK293 TMEM16A/YFP-H148Q/I152L, iodide quench fluorescence; active compounds read low. Q8BHY3. B-score at 10 µM. 340,000 compounds, 0.3% hits;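 active = fluorescence-ratio B-score plate-corrected deviation score at least 3 library SD below zero, with starting fluorescence score within 5 deviations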;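 also: channel opened by trigger with iodide after compound preincubation; score built on the fluorescence ratio of max minus min over baseline; more negative score means more quench and so TMEM16A activation or potentiation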
MPTP block = permeability transition pore inhibition. isolated mouse mitochondria, Ca2+ swelling absorbance, 30 min. inhibition, % at 10 µM. 360,000 compounds, 1.4% hits. AID 602449;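 active = inhibition of 50% or more, scaled per plate between neutral and stimulator controls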;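 also: 0% = DMSO wells given calcium and 100% = 1 mM EGTA wells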
* hit, by the source's call; i = inactive; · = no result given. A selection: hits, their analogues and other compounds. The true share with any hit is near 5.1%.

SMILES | CRFBP-R2 agonist | ANO1 block | NR3A LBD binder | CRFBP-R2 block | TMEM16A act | MPTP block
Nc1nonc1-n1nnc(C(=O)N/N=C/c2ccc(OCc3ccccc3)cc2)c1CN1CCCCC1 | 7 | i | 18* | -4 | i | 0
c1ccc2c(c1)NCC1CCCN21 (configuration not stated) | 3 | i | 1 | -5 | i | 0
O=S(=O)(c1ccccc1)N1CCN=C1SCc1ccc(Cl)c(Cl)c1 | 19 | i | -9 | -23 | i | 4
CC(C)C[C@@H](CN1CCCC1CN1C(=S)NC[C@@H]1Cc1ccc(O)cc1)N1C[C@H](Cc2ccccc2)N(CC2CCCCCC2)C1=S (some centres not stated) | 0 | · | 12* | -12 | · | 3
CCCCCCSc1nnc(-c2cnn(-c3ccccc3)c2-n2cccc2)n1C | 6 | 100* | 2 | 16 | i | -4
COc1ccc(/C=N/n2c(-c3n[nH]c4c3CCC4)n[nH]c2=S)cc1 | -1 | i | 1 | 100* | i | -3
CSc1ccccc1NC(=O)COc1ccc(Cl)cc1C | -1 | i | 2 | -38 | i | 0
CCc1ccc(NC(=O)CSc2nc3n[nH]c(C)c3c(=N)n2-c2cccc(OC)c2)cc1 | -1 | i | 23* | -27 | i | -1
O=C(O)c1cccc(NC(=O)c2ccccc2NC(=O)c2cccc([N+](=O)[O-])c2)c1 | -1 | i | 0 | 10 | i | 0
Cc1nc2c(C)cccn2c(=O)c1NC(=O)c1cccc2ccccc12 | 1 | i | -1 | 0 | i | -1
O=C(CCc1ccccc1)Nc1ccncc1 | -1 | i | -13 | -1 | i | 0
COc1cc(OC)cc(C(=O)N2CCCC(c3nc(-c4ccc(C)o4)no3)C2)c1 (configuration not stated) | 0 | i | 1 | -10 | i | -3
CCOC(=O)c1c(NC(=O)c2ccc(C)cc2)sc2c1CC(C)(C)OC2 | 2 | 25* | 1 | -3 | i | 5
CCCCCC(=O)N1C[C@@H](n2cc(C3CC3)nn2)[C@H](O)C[C@@H]1c1ccccc1 | 0 | · | · | 11 | · | 1
COc1ccc(-c2ccnc(SCC(=O)c3ccc(OC)c(OC)c3)n2)cc1 | 0 | i | 14* | -9 | i | 0
COc1ccc(Nc2nc(-c3ccccc3)nc3ccccc23)cc1S(=O)(=O)N1CCOCC1 | 2 | i | 11* | -13 | i | 5
CC1CCN(Cc2nnnn2CCCC(=O)NC(c2ccccn2)C(F)(F)F)CC1 (configuration not stated) | -2 | i | 12* | 14 | i | -2
COc1ccc(CC(=O)Oc2ccc(C)cc2Br)cc1S(=O)(=O)N1CCOCC1 | -1 | i | 6 | 4 | i | -2
Cc1ccc(C)n1NC(=O)c1ccccc1 | 0 | i | 0 | -9 | i | -1
N#CC(c1nc2ccccc2nc1N1CCCC1)S(=O)(=O)c1ccccc1 (configuration not stated) | 25 | i | -4 | -33 | i | 1
Cc1ccc2nc(N(CCN(C)C)C(=O)c3ccc4ccccc4c3)sc2c1 | 4 | i | 12* | -13 | i | 0
CC(=O)Nc1ccc(NC(=O)c2ccc(S(=O)(=O)N3CCCCCC3)cc2)cc1 | -2 | · | · | 0 | · | 0
COC(=O)CN1C(=S)N(Cc2ccccc2)C(=O)C1CC(=O)Nc1ccc(Br)cc1 (configuration not stated) | -1 | i | 18* | -3 | i | -21
O=C(CSc1ccc(Cl)cc1)Nc1ccc(N2CCN(c3ccccc3)CC2)c(F)c1 | 2 | i | 19* | 8 | i | -2
CCOc1cc(N2CCOCC2)c(OCC)cc1NC(=O)c1ccccc1N1CCCC1=O | -2 | · | · | 12 | · | 0
Cc1cccc(NC(=O)CN2C(=O)S/C(=C\C(=O)Nc3ccc(Cl)cc3)C2=O)c1 | 6 | i | 9 | -12 | i | 0
Clc1cccc2sc(N3CCN(c4ccccc4)CC3)nc12 | -4 | i | 18* | -41 | i | 4
CCN(CC)C1=N/C(=C\c2ccc(OC)cc2)C(=O)N1c1ccccc1 | 0 | i | 12* | -15 | i | 1
